Test results from PubChem BioAssay AID1159580 (chemical genetic matrix, 2015).
Where “and” joins values, the source holds several entries; their conditions need not be identical. Identical values can stand only once. Screen size: about 5,500 compounds; about 2,000 (36%) were called active. Roughly 18% stayed inconclusive and do not appear here. Cut-off read from the data, not from the text of the source: active = normalized growth mostly below about 0.91 (no sharp cut-off); inconclusive = no clear call, values can overlap the other calls; inactive = mostly above about 0.92. The list shows a part of the results.

Assay: chemical genetic growth profiling, strain panel (AID 1159580);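 note: tested at 20 µM; growth read once vehicle control cultures reached saturation at 30 °C; 1 = growth at the plate median or of vehicle wells; lower values mean less growth of the strain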
Conditions: S. cerevisiae deletion strains, growth OD

Measured: normalized growth

CC[C@@]1(O)C[C@H](O[C@H]2C[C@H](N(C)C)[C@H](O)[C@H](C)O2)c2c(cc3c(c2O)C(=O)c2c(O)cccc2C3=O)[C@H]1C(=O)OC
active: locus YAL021C, strain ccr4, stronger effect = lower value 0.653 | locus YAL026C, strain drs2, stronger effect = lower value 0.883 | locus YAL030W, strain snc1, stronger effect = lower value 0.907 | locus YBL061C, strain skt5, stronger effect = lower value 0.891 | locus YBR009C, strain hhf1, stronger effect = lower value 0.783 | locus YBR023C, strain chs3, stronger effect = lower value 0.899 | locus YBR231C, strain swc5, stronger effect = lower value 0.823 | locus YCL011C, strain gbp2, stronger effect = lower value 0.867 | locus YCL016C, strain dcc1, stronger effect = lower value 0.704 | locus YCL029C, strain bik1, stronger effect = lower value 0.854 | locus YDL035C, strain GPR1, stronger effect = lower value 0.797 | locus YDL074C, strain BRE1, stronger effect = lower value 0.765 | locus YDL101C, strain DUN1, stronger effect = lower value 0.786 | locus YDL185W, strain tfp1, stronger effect = lower value 0.853 | locus YDL192W, strain arf1, stronger effect = lower value 0.666 | locus YDR101C, strain arx1, stronger effect = lower value 0.8 | locus YDR137W, strain rgp1, stronger effect = lower value 0.631 | locus YDR159W, strain sac3, stronger effect = lower value 0.73 | locus YDR162C, strain NBP2, stronger effect = lower value 0.595 | locus YDR195W, strain ref2 1.73 [resistant] | locus YDR318W, strain mcm21, stronger effect = lower value 0.866 | locus YDR335W, strain msn5, stronger effect = lower value 0.908 | locus YDR388W, stronger effect = lower value 0.847 | locus YDR392W, strain spt3, stronger effect = lower value 0.676 | locus YDR502C, strain sam2, stronger effect = lower value 0.812 | locus YEL061C, strain CIN8, stronger effect = lower value 0.879 | locus YER015W, strain faa2, stronger effect = lower value 0.869 | locus YER167W, strain BCK2, stronger effect = lower value 0.884 | locus YFR010W, strain ubp6, stronger effect = lower value 0.887 | locus YGL086W, strain mad1, stronger effect = lower value 0.816 | locus YGL240W, strain doc1, stronger effect = lower value 0.788 | locus YGL248W, strain PDE1, stronger effect = lower value 0.88 | locus YGL253W, strain hxk2, stronger effect = lower value 0.792 | locus YGR135W, strain pre9, stronger effect = lower value 0.875 | locus YHR027C, strain rpn1, stronger effect = lower value 0.785 | locus YHR079C, strain IRE1 (second series), stronger effect = lower value 0.89 | locus YHR094C, strain hxt1, stronger effect = lower value 0.92 | locus YHR129C, strain ARP1, stronger effect = lower value 0.886 | locus YHR200W, strain rpn10, stronger effect = lower value 0.788 | locus YIL066C, strain RNR3, stronger effect = lower value 0.79 | locus YIL073C, strain SPO22, stronger effect = lower value 0.538 | locus YIL125W, strain kgd1, stronger effect = lower value 0.918 | locus YIR030C, strain dcg1, stronger effect = lower value 0.871 | locus YJL092W, strain hpr5, stronger effect = lower value 0.804 | locus YJL095W, strain BCK1 (second series), stronger effect = lower value 0.886 | locus YJL115W, strain asf1, stronger effect = lower value 0.507 | locus YJL134W, strain LCB3, stronger effect = lower value 0.924 | locus YJL164C, strain tpk1, stronger effect = lower value 0.867 | locus YJL166W, strain qcr8, stronger effect = lower value 0.85 | locus YJL168C, strain set2, stronger effect = lower value 0.863 | locus YJR043C, strain POL32, stronger effect = lower value 0.722
0.899 (active) and 0.963 (inactive): locus YHR030C, strain SLT2, stronger effect = lower value
0.776 (active) and 0.954 (inactive): locus YJL095W, strain BCK1, stronger effect = lower value
inactive: locus YBR021W, strain FUR4, stronger effect = lower value 1.06 | locus YBR171W, strain sec66, stronger effect = lower value 0.994 | locus YBR229C, strain ROT2, stronger effect = lower value 0.942 | locus YBR279W, strain paf1, stronger effect = lower value 0.94 | locus YCL069W, strain vba3, stronger effect = lower value 0.972 | locus YCR088W, strain abp1, stronger effect = lower value 0.946 | locus YDL005C, strain med2, stronger effect = lower value 0.967 | locus YDL040C, strain nat1, stronger effect = lower value 0.955 | locus YDR001C, strain nth1, stronger effect = lower value 0.944 | locus YDR069C, strain doa4, stronger effect = lower value 0.908 | locus YDR150W, strain NUM1, stronger effect = lower value 0.945 | locus YDR297W, strain sur2, stronger effect = lower value 0.928 | locus YDR334W, strain swr1, stronger effect = lower value 0.959 | locus YEL003W, strain gim4, stronger effect = lower value 0.924 | locus YEL037C, strain rad23, stronger effect = lower value 0.944 | locus YEL061C, strain CIN8 (second series), stronger effect = lower value 0.949 | locus YER016W, strain bim1, stronger effect = lower value 0.925 | locus YER110C, stronger effect = lower value 0.921 | locus YER111C, strain swi4, stronger effect = lower value 0.989 | locus YER155C, strain BEM2 (second series), stronger effect = lower value 0.931 | locus YER155C, strain BEM2, stronger effect = lower value 0.944 | locus YGL078C, strain dbp3, stronger effect = lower value 0.928 | locus YGL167C, strain pmr1, stronger effect = lower value 0.963 | locus YGL173C, strain kem1, stronger effect = lower value 0.913 | locus YGL227W, strain vid30, stronger effect = lower value 0.959 | locus YGR078C, strain PAC10, stronger effect = lower value 0.905 | locus YGR252W, strain gcn5, stronger effect = lower value 1.06 | locus YHR013C, strain ard1, stronger effect = lower value 1.01 | locus YHR079C, strain IRE1, stronger effect = lower value 0.981 | locus YHR142W, strain chs7, stronger effect = lower value 0.882 | locus YJL129C, strain trk1, stronger effect = lower value 1.08 | locus YJL154C, strain vps35, stronger effect = lower value 0.95 | locus YJL187C, strain SWE1 (second series), stronger effect = lower value 0.871 | locus YJR066W, strain TOR1, stronger effect = lower value 0.879 | locus YKL009W, strain mrt4, stronger effect = lower value 0.897
